For 62 molecules, Potency and growth rescue (activation) results are on record in PubChem BioAssay AID652104 (National Center for Advancing Translational Sciences (NCATS), 2013).

Hit rate of the full screen: of about 410,000 compounds, about 7,200 (1.8%) were called active. Where a call stands in place of a potency, no number is given. About 7% were inconclusive and are not listed. The call rests on the fitted dose curve; in most records, active means well fitted activation curve with a large enough effect; inconclusive means small, poorly fitted or top-dose-only effect, or another doubt; inactive means no such curve, though single readings can be large or run the other way. Many of the other results were omitted from the sample, so actives are more common in it than they were.
Potency means the concentration at half of the fitted maximal effect.

The experiment is described as follows: qHTS of TDP-43 Inhibitors. Further: nearly all actives have a fitted effect of over 50% in size. Particulars: TDP-43 expressing yeast growth rescue, BacTiter-Glo, 24 h; series mostly up to 46.1 µM. In short, it runs like this: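 Luminescence from BacTiter-Glo reports growth of TDP-43-expressing yeast after 24 hr at 30 deg C with compound. Cells were raffinose-pregrown to mid-log, then seeded in galactose medium at OD600=0.02.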
On the technique in general: In qHTS, concentration-response curves come from the screen itself.
In the case of `Cc1ccccc1NC(=O)CN1C(=O)C(C)(C)c2ccccc21`, the Potency entry was “inactive”.

Take `COc1ccc(Cn2ccn(Cc3cccc(OC)c3)c(=O)c2=O)cc1`: the Potency entry is “inactive”.

With `Cc1ccc(N(CC(=O)NCC(C)c2ccccc2)S(=O)(=O)N(C)C)cc1` (configuration not stated), the Potency entry is “inactive”.

With `Cc1ccc(C)c(NC(=O)C2CCCN(S(=O)(=O)c3cn(C)cn3)C2)c1` (configuration not stated), the Potency entry is “inactive”.

As to `Cc1cc2nc(-c3ccco3)c(Cc3cccc(F)c3)n2c(C)c1Br`, the Potency was 3.16 µM (active).

Take `Cc1ccc(C(=O)OCC(=O)NC2CCCCCCC2)cc1C`: the Potency entry was “inactive”.

Take `O=C(NC1(C(F)(F)F)NC(=O)N(Cc2cccnc2)C1=O)c1ccccc1Cl` (configuration not stated): the Potency result was “inactive”.

Turning to `C/C(Cc1ccccc1)=N\NC(=O)CNC(=O)c1ccc2c(c1)OCCO2`, the Potency entry is “inactive”.

Take `Cc1ccc2nc(/C(C#N)=C/c3ccc(-c4ccc(C(=O)OC(C)C)cc4)o3)[nH]c2c1`: the Potency entry was “inactive”.

In the case of `Cc1ccc(N2CCN(c3ccc([N+](=O)[O-])cn3)CC2)c(C)c1`, the Potency entry is “inactive”.

With `Cc1ccc(Cn2c(C)c3cnn(CC(=O)NCc4ccccc4)c(=O)c3c2C)cc1`, the Potency result is “inactive”.

Take `CCOc1ccc(-n2c(SCC(=O)NCc3ccccc3)nc3n[nH]c(C)c3c2=N)cc1`: the Potency entry is “inactive”.

For `Cc1nc2ccccc2nc(=O)c1NNc1ccc([N+](=O)[O-])cc1`, the growth rescue (activation) was 12.8% [at 9.22 µM] (inactive).

Take `CSc1cccc(NC(=S)N(Cc2ccccc2)Cc2ccccn2)c1`: the Potency was 20 µM (active).

For the molecule `CC(C)C1C(=O)N(Cc2cn(CCC3OCCO3)nn2)CCS(=O)(=O)N1Cc1ccc(-c2ccccc2C(F)(F)F)cc1` (configuration not stated), the Potency was 35.5 µM (active).

Take `COc1ccc(N(CC(=O)N2CCCCCC2)S(=O)(=O)c2ccccc2)cc1`: the Potency entry was “inactive”.

As to `COc1ccc(OC)c(NC(=O)CSC2=Nc3ccccc3C3=NC(CC(=O)NCCc4ccccc4)C(=O)N23)c1` (configuration not stated), the Potency result is “inactive”.

For `CCN1CCN(c2ncc3c(n2)CC(c2ccccc2O)CC3=O)CC1` (configuration not stated), the Potency result is “inactive”.

As to `COc1ccc(Br)cc1C1CC(=O)Nc2c1c(C)nn2-c1nc(C)cc(C)n1` (configuration not stated), the growth rescue (activation) is 10.5% [at 9.22 µM] (inactive).

Regarding `COc1cccc(NC(=O)CN(C)C(=O)c2cc(Cl)nc3ccccc23)c1`, the Potency entry was “inactive”.

Turning to `CCOc1cccc2c1N[C@@H](c1ccc(C(=O)O)cc1)[C@H]1CC=C[C@@H]21`, the Potency entry was “inactive”.

Regarding `Cc1ccc(Cl)cc1N1CCN(C(=O)CN2C(=O)COc3ccc(S(=O)(=O)N4CCOCC4)cc32)CC1`, the Potency entry was “inactive”.

As for `CCCCCn1c(=O)[nH]c2cc(C(=O)Nc3cc(C)cc(C)c3)ccc2c1=O`, the Potency entry is “inactive”.

On to `COc1ccccc1NC(=O)CCC(=O)N1CC(C)Oc2ccc(C)cc21` (configuration not stated), for which the Potency result is “inactive”.

Regarding `Cc1nn(C(C)C(=O)NCCc2ccccc2)c(=O)c2c1sc1ccccc12` (configuration not stated), the Potency entry was “inactive”.

With `Cc1ccc(C(=O)Nc2nnc(C3=COCCO3)o2)cc1C`, the Potency entry is “inactive”.

As for `COC(=O)c1ccc(CSc2nncn2N)cc1`, the Potency result was “inactive”.

As to `N#Cc1ccccc1Cn1cnc2nc3c(cc2c1=O)CCCC3`, the Potency result was “inactive”.

`CCCCNC(=O)c1ccc2c(c1)NC(=O)C(C(C)C)N2` (configuration not stated): the Potency result is “inactive”.

Turning to `Cc1cc(C)c(S(=O)(=O)N2CCOCC2)cc1C`, the Potency entry was “inactive”.

Turning to `Cc1c(CNC(C)c2ccccc2)c(C(=O)O)c(C)n1Cc1c(F)cccc1Cl` (configuration not stated), the Potency result was “inactive”.

Turning to `CC(=O)c1ccc(NC(c2ccc(F)cc2)c2nnc(-c3ccccc3)o2)cc1` (configuration not stated), the Potency result was “inactive”.

On to `O=C(Nc1cccc2cccnc12)c1cccc(Cl)c1`, for which the Potency was 14.1 µM (active).

`CC1(C(=O)NS(=O)(=O)c2ccccc2)CCN1C(=O)c1ccccc1` (configuration not stated): the Potency entry is “inactive”.

For `CCc1ccccc1NC(=O)/C(=C/c1ccccc1)c1ccccc1`, the Potency result is “inactive”.

As to `O=C(CSc1nccn1C1CCCC1)Nc1cc(C(F)(F)F)ccc1Cl`, the Potency entry is “inactive”.

In the case of `COC(=O)c1cnc(N2CCN(c3ccccc3OC)CC2)c2ccccc12`, the Potency result is “inactive”.

With `COc1ccc(CNC(=O)CSc2nc3ccccc3nc2Cc2ccccc2)cc1`, the Potency entry is “inactive”.

On to `CCN(C(=O)CSc1ncnc2c1cnn2-c1ccccc1)C1CCS(=O)(=O)C1` (configuration not stated), for which the Potency result was “inactive”.

For `CC1CCCCN1CC(=O)N1CCCc2c1c(=O)oc1ccc(OCc3ccccc3)cc21` (configuration not stated), the Potency result is “inactive”.

For `COc1ccc(-c2csc(C(O)c3cccc(Cl)c3)n2)cn1` (configuration not stated), the Potency was 25.1 µM (active).

For the molecule `CC1(C(=O)NCc2ccc(F)c(F)c2)Cc2c(-c3ccc4c(c3)OCO4)ccnc2O1` (configuration not stated), the Potency is 35.5 µM (active).

As for `COC(=O)c1ccc2nc(-c3ccc(C)cc3)c(Cc3ccc(OC)cc3C)n2c1`, the Potency entry was “inactive”.

For the molecule `O=C(Nc1cccc(F)c1)NC1CCCc2ccccc21` (configuration not stated), the Potency was 12.6 µM (active).

Turning to `Cc1nc2nc(SCC(=O)N(Cc3ccccc3)C(C)C)nn2c(C)c1Cc1ccccc1Cl`, the Potency entry was “inactive”.

Take `CCOc1ccc(-c2ccc(SCC(=O)N3CCOCC3)nn2)cc1`: the Potency entry was “inactive”.

`CC1COc2ccccc2N1S(=O)(=O)c1ccccc1` (configuration not stated): the Potency result was “inactive”.

Turning to `Cc1ccc(-c2c3c(=O)n(C)c(=O)n(C)c3cn2-n2cnnc2)cc1`, the Potency result was “inactive”.

`CCn1c(COc2ccc(OC)cc2)nnc1SCC(=O)Nc1cc(OC)ccc1OC`: the Potency was 17.8 µM (active).

As to `COc1ccc(CCNc2nc(-c3ccc(F)cc3)cc(C(F)(F)F)n2)cc1OC`, the Potency entry was “inactive”.

As to `C[n+]1ccc(/C=C/c2c[nH]c3ccccc23)cc1`, the Potency entry was “inactive”.

In the case of `COc1ccc(N(CC(=O)NC(C)(C)C)C(=O)c2ccco2)cc1`, the Potency result was “inactive”.

For `O=C(CNC(=O)Cc1ccccc1)NCC(=O)OCC(=O)c1ccccc1Cl`, the Potency result was “inactive”.

For the molecule `COc1ccc(Cc2nnc(SCC(=O)c3cccc([N+](=O)[O-])c3)n2C)cc1`, the Potency result was “inactive”.

`Cc1c(NC(=O)Cc2ccccc2)cccc1-c1nc2cccnc2s1`: the Potency entry was “inactive”.

On to `Cc1cccc(N2CCN(c3c(CN4CCCC4)c(=O)oc4ccccc34)CC2)c1C`, for which the Potency result was “inactive”.

Take `Cc1ccccc1NC(=O)Cn1c(=O)n(CCCCC(=O)NCc2ccccc2Cl)c(=O)c2ccccc21`: the Potency result is “inactive”.

Turning to `Cc1ccc(Cn2c(C)c(C(=O)NCc3ccccc3C(F)(F)F)sc2=O)cc1`, the Potency is 15.8 µM (active).

For `COc1ccc(CCNc2nc3c(-c4cccc(F)c4)nnn3c3ccccc23)cc1OC`, the Potency result was “inactive”.

Regarding `COc1cccc(N2C(=O)CC(N3CCc4ccccc4C3)C2=O)c1` (configuration not stated), the Potency was 17.8 µM (active).

Take `O=C(c1cnn(-c2ccc(F)cc2)c1-n1cccc1)N1CCN(c2ccc(F)cc2)CC1`: the Potency is 25.1 µM (active).

Turning to `Cc1cccc(Nc2cc(C)nc(-n3nc(C)cc3C)n2)c1`, the Potency result was “inactive”.
